Laboratory results from PubChem BioAssay (NCI).
The panel holds about 79,000 compounds, 15% with a hit somewhere; the sample as a whole holds those more often. Values without a mark were called inactive. The source made the active and inactive calls. No stated cut-off is given here; in the data, active means growth inhibition above about 70%; inactive means the rest.

Tests used:
[1] = NCI Yeast Anticancer Drug Screen. Data for the rad50 strain (AID 155);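 further: 0% = growth of vehicle-only cultures of the same strain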; settings: S. cerevisiae rad50 strain growth inhibition, active compounds read high
How it was run: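 Growth of the mutant yeast was measured after compound exposure and referenced to vehicle-treated cultures.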

[2] = NCI Yeast Anticancer Drug Screen. Data for the mec2-1 strain (AID 157); settings: S. cerevisiae mec2-1 strain, active compounds read high
How it was run: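 Mutant yeast (mec2-1) grown with compound; growth inhibition relative to vehicle control reported.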

[3] = NCI Yeast Anticancer Drug Screen. Data for the sgs1 mgt1 strain (AID 161);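 further: 0% = growth of cultures given vehicle only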; settings: S. cerevisiae sgs1 mgt1 strain, active compounds read high
How it was run: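 Yeast cells carrying a defined DNA-repair defect were exposed to test compounds. Growth inhibition was measured relative to vehicle-treated controls.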

[4] = NCI Yeast Anticancer Drug Screen. Data for the cln2 rad14 strain (AID 165);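 further: 0% = growth equal to vehicle treated cultures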; settings: S. cerevisiae cln2 rad14 strain, active compounds read high
How it was run: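 Readout is yeast growth inhibition versus vehicle-treated controls, using a strain with cln2 and rad14 alterations exposed to compound.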

[5] = NCI Yeast Anticancer Drug Screen. Data for the bub3 strain (AID 167); settings: S. cerevisiae bub3 mutant strain, active compounds read high
How it was run: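 Whole-cell yeast assay. The mutant strain was incubated with compounds, and growth inhibition was determined by comparison with vehicle-treated cells.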

[6] = NCI Yeast Anticancer Drug Screen. Data for the mlh1 rad18 strain (AID 175); settings: S. cerevisiae mlh1 rad18 strain growth inhibition, active compounds read high
How it was run: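 Genetically defined yeast (DNA repair-deficient) exposed to compounds; growth inhibition determined relative to vehicle.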

[7] = at 5.0 µM (retest, dose inferred, filed as 0.5)
[8] = at 50.0 µM (retest, dose inferred, filed as 5.0)

Row | Compound | growth inhibition [1, 7] [%] | growth inhibition [1, 8] | growth inhibition ([1]; at 50.0 µM) | growth inhibition [2, 7] | growth inhibition [2, 8] | growth inhibition ([2]; at 50.0 µM) | growth inhibition [3, 7] | growth inhibition [3, 8] | growth inhibition ([3]; at 50.0 µM) | growth inhibition [4, 7] | growth inhibition [4, 8] | growth inhibition ([4]; at 50.0 µM) | growth inhibition [5, 7] [%] | growth inhibition [5, 8] | growth inhibition ([5]; at 50.0 µM) | growth inhibition [6, 7] | growth inhibition [6, 8] | growth inhibition ([6]; at 50.0 µM)
1 | O=C(O)C(c1ccc(Cl)cc1)c1ccc(Cl)cc1 | 10 | 98% (active) | 95.3% (active) | 9% | 98% (active) | 95.5% (active) | 7% | 99% (active) | 91.9% (active) | 6% | 97% (active) | 92.5% (active) | 9 | 99% (active) | 97.4% (active) | 13% | 96% (active) | 95.8% (active)
2 | CN(C)/N=C(/CC(O)(C(F)(F)F)C(F)(F)F)c1ccc([N+](=O)[O-])cc1 | 25 | 20% | -4.65% | 19% | 11% | -8.95% | 19% | 22% | 35.6% | 12% | 12% | -18.6% | 15 | 7% | -12.9% | 25% | 21% | -16.4%
3 | CCOC(=O)/C=C/c1ccc([N+](=O)[O-])o1 | 18 | 91% (active) | 73.2% (active) | 3% | 72% (active) | 31.4% | 21% | 93% (active) | 91.5% (active) | 4% | 58% | 34.5% | 11 | 82% (active) | 27.1% | 28% | 93% (active) | 85.5% (active)
4 | C#CCNCc1ccccc1 | 18 | 63% | 66.8% | 18% | 47% | 35.5% | 11% | 63% | 89% (active) | 0% | 32% | 29.4% | 5 | 78% (active) | 76.8% (active) | -4% | 49% | 58.8%
5 | Nc1c(/C=C/c2cc3cc(C4=NCCN4)ccc3o2)[nH]c2cc(C3=NCCN3)ccc12 | 13 | 98% (active) | 97.5% (active) | 22% | 98% (active) | 98% (active) | -2% | 99% (active) | 98.2% (active) | -22% | 97% (active) | 97.4% (active) | 7 | 98% (active) | 97% (active) | 13% | 97% (active) | 97.8% (active)
6 | Cc1ccc2c(c1)CC1(C2)Cc2ccc(C)cc2C1=O (configuration not stated) | 6 | 73% (active) | 25.4% | -20% | 85% (active) | 17.6% | -28% | 75% (active) | 54.3% | 29% | 39% | 21.4% | -5 | 88% (active) | 64.8% | 5% | 65% | 44.1%
7 | Cc1ccc(S(=O)(=O)n2c3c(c4ccccc42)CCN2C(=O)C(S(=O)(=O)c4ccccc4)=CCC32)cc1 (configuration not stated) | 65 | 97% (active) | 94.6% (active) | 71% (active) | 98% (active) | 95.7% (active) | 74% (active) | 98% (active) | 97.5% (active) | 71% (active) | 98% (active) | 97.9% (active) | 29 | 97% (active) | 97.5% (active) | 78% (active) | 97% (active) | 95.8% (active)
8 | CC(/C=C/c1cccs1)=N\C(=S)NC(N)=S | -1 | 0% | 3.7% | 10% | 32% | 28.4% | 1% | 12% | 26.7% | -1% | -4% | 2.05% | 1 | 52% | 77.8% (active) | -5% | 12% | 25.9%
9 | O=C1N[C@H]2[C@H](CS[C@H]2CCCCC(=O)N(CCP(c2ccccc2)c2ccccc2)CCP(c2ccccc2)c2ccccc2)N1 | 2 | 41% | 59.4% | 1% | 27% | 16.4% | 11% | 47% | -5.85% | 9% | 23% | -18.8% | 16 | 34% | 7.8% | -15% | 8% | -26.7%
